# STK33 inh: STK33 kinase inhibitors, primary screen, biochemical, luminescence, ADP-Glo, MBP substrate. Serine/threonine-protein kinase 33 (Homo sapiens), Q9BYT3. inhibition, % at 12.5 µM. 27,000 tested, 0.44% active. AID 2322, 2010; in the data active = inhibition above about 20%
# ID4 SMM: binders of human ID4 protein, primary screen, biochemical, small molecule microarray, single point; DNA-binding protein inhibitor ID-4 (Homo sapiens), P47928; Flag-ID4 binding, fluorescence F/B; calls only; 31,000 tested, 1.2% active; AID 624137, 2012; call rule not given here;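 also: a binder raises fluorescence above local background on the spot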
# Target sequence (P47928 whole entry, looked up): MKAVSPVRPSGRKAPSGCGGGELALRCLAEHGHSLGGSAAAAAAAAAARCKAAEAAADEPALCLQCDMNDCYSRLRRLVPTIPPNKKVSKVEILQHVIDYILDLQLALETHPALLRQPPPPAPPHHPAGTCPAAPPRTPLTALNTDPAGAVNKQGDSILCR
# * = called active by the depositor; i = inactive; . = no result given; + = active, no number. Only some compounds are listed: those with a hit (about 1.3% of all), similar ones and a draw of the others.
SMILES,STK33 inh,ID4 SMM
C[C@H](CO)N1C[C@H](C)[C@H](CN(C)Cc2cncnc2)Oc2cc(-c3ccncc3)ccc2S1(=O)=O,.,+
C[C@@H]1CN([C@@H](C)CO)C(=O)c2cc(-c3cccnc3)cnc2O[C@@H]1CN(C)C,.,i
C[C@H](CO)N1C[C@H](C)[C@@H](CN(C)C)Oc2cc(-c3ccncc3)ccc2S1(=O)=O,.,i
COc1ccc(C2C3CCc4ccccc4C3=NN2C(=O)c2cccs2)cc1 (stereo not drawn),-0.5,.
C[C@H]1CCCCO[C@@H](CN(C)C(=O)C2CCCCC2)[C@@H](C)CN([C@@H](C)CO)C(=O)c2cc(NC(=O)c3ccncc3)ccc2O1,.,i
C[C@@H]1CCCCO[C@H](CN(C)C(=O)c2ccncc2)[C@@H](C)CN([C@H](C)CO)C(=O)c2cc(NS(=O)(=O)c3ccccc3)ccc2O1,-0.7,i
COc1ccc(NC(=O)N(C)C[C@H]2Oc3cc(-c4ccc(C)cc4)ccc3S(=O)(=O)N([C@@H](C)CO)C[C@H]2C)cc1,.,i
C/C=C/C1=C(Cl)C(=O)[C@@H](O)[C@@]1(O)C(=O)OC,3.7,i
COc1cccc(S(=O)(=O)N(C)C[C@@H]2Oc3ncc(-c4cccc(F)c4)cc3C(=O)N([C@H](C)CO)C[C@@H]2C)c1,0.9,.
CCCn1c2ccccc2c2nnc(SCCN3CCCCC3)nc21,-3.7,+
COc1ccc(C#Cc2ccc3c(c2)[C@]2(C(=O)N3)[C@H](c3ccccc3OCCO)N3[C@H](c4ccccc4)[C@H](c4ccccc4)OC(=O)[C@H]3[C@@H]2C(=O)N2CCN(c3ncccn3)CC2)cc1,9.5,i
CC(=O)N/C(=C\c1ccccc1)C(=O)Nc1cccc(C#N)c1,-2.1,.
COc1ccc(NC(=O)N(C)C[C@H]2Oc3cc(-c4cccc(C(=O)N(C)C)c4)ccc3S(=O)(=O)N([C@@H](C)CO)C[C@@H]2C)cc1,.,i
Cc1ccc2c(c1)c1nnc(SCCN3CCCCC3)nc1n2C,3.0,i
C[C@@H]1CCCCO[C@H](CN(C)C(=O)C2CCCCC2)[C@@H](C)CN([C@@H](C)CO)C(=O)c2cc(NC(=O)c3ccncc3)ccc2O1,.,+
Cc1nn(Cc2ccc(F)cc2)c(C)c1NC(=O)C1CC(c2c(F)cccc2Cl)=NO1 (stereo not drawn),-0.3,i
C=C1C(=O)O[C@@H]2/C=C(\C)[C@@H](OC(=O)C(O)C(C)C)C/C=C(/C)C[C@@H](OC(=O)/C(=C/CO)CO)[C@@H]12 (stereo partly drawn),-3.8,.
Cc1ccc(NC(=O)c2ccc(S(=O)(=O)N3CC(C)CC(C)C3)cc2)c(C(=O)c2ccccc2)c1 (stereo not drawn),.,i
C[C@@H]1CN([C@H](C)CO)C(=O)c2cc(NS(=O)(=O)c3ccccc3)ccc2O[C@@H](C)CCCCO[C@@H]1CN(C)C(=O)c1ccncc1,.,+
CCOC(=O)c1c(NC(=S)N(C)Cc2c(C)nn(C)c2C)sc2c1CCCCCC2,-0.8,+
C[C@@H]1CN([C@H](C)CO)S(=O)(=O)c2ccc(-c3ccc(C(=O)N(C)C)cc3)cc2O[C@@H]1CN(C)Cc1ccc2c(c1)OCO2,.,+
CC1CCC/C=C2\C(=O)C=CC3OC(/C=C/C=C/C=C/C(=O)O)=C(C(=O)O1)C23 (stereo not drawn),-4.9,.
C[C@@H]1CN([C@H](C)CO)S(=O)(=O)c2ccc(-c3cccc(C(=O)N(C)C)c3)cc2O[C@H]1CN(C)C(=O)Nc1ccc(F)cc1,.,+
O=C(CSc1nc(-c2ccccc2)cc(=O)[nH]1)NCC1CCCO1 (stereo not drawn),0.3,+
O=C(CSc1nc(O)cc(=O)[nH]1)N(c1ccccc1)c1ccccc1,0.3,i
SMILES,STK33 inh,ID4 SMM
O=C1O[C@@H](c2ccccc2)[C@@H](c2ccccc2)N2[C@@H](c3ccccc3OCCO)[C@]3(C(=O)Nc4ccc(C#CCCO)cc43)[C@@H](C(=O)N3CCCCCCC3)[C@H]12,21.9*,.
Cc1cc(O)c2c(c1)C(=O)C13C(C2=O)C(=O)C2C(O)C1C1C(O)C3C(=O)C3C(=O)c4c(O)cc(C)cc4C(=O)C321 (stereo not drawn),-1.1,.
O=C1Oc2cc(O)cc(O)c2[C@@H](c2ccc(O)cc2)[C@H]1[C@H]1C(=O)Oc2cc(O)cc(O)c2[C@H]1c1ccc(O)cc1,28.3*,.
COc1cc(CCC(C)NC(=O)c2ccco2)ccc1OC(=O)c1ccco1 (stereo not drawn),0.1,.
C[C@H]1CN([C@@H](C)CO)C(=O)c2cc(-c3cccnc3)cnc2O[C@@H]1CN(C)C,.,+
CCC1=C/C(=C\N(C)c2ccccc2)C(=O)S1,.,i
C[C@@H]1CCCCO[C@@H](CN(C)Cc2ccncc2)[C@H](C)CN([C@H](C)CO)C(=O)c2cc(NC(=O)Nc3ccccc3)ccc2O1,.,+
O=C1O[C@@H](c2ccccc2)[C@@H](c2ccccc2)N2[C@@H](c3ccc(OCCO)cc3)[C@]3(C(=O)Nc4ccc(C#CCCO)cc43)[C@@H](C(=O)N3CCCCCCC3)[C@H]12,14.0,.
CC(=O)N(C)C[C@@H]1Oc2cc(-c3ccccc3C)ccc2S(=O)(=O)N([C@H](C)CO)C[C@@H]1C,.,+
C=CCSc1nccc(-c2sc3ccc(Cl)cc3c2C)n1,.,i
COc1ccc(C2CC(=O)Oc3cc(O)cc(O)c32)cc1 (stereo not drawn),0.0,i
C[C@H](CO)N1C[C@H](C)[C@H](CN(C)C(=O)Nc2ccccc2)OCCCC[C@H](C)Oc2ccc(NC(=O)Nc3ccccc3)cc2C1=O,.,i
CNC(=O)CN(c1cccc(Cl)c1Cl)S(=O)(=O)c1ccccc1,-0.9,i
CN1CCN(C(=O)CN(c2cccc3ccccc23)S(C)(=O)=O)CC1,3.4,i
COc1ccccc1-c1ccc2c(c1)O[C@H](CN(C)Cc1ccc3c(c1)OCO3)[C@H](C)CN([C@@H](C)CO)S2(=O)=O,.,i
COc1ccc(NC(=O)N(C)C[C@@H]2Oc3cc(-c4ccncc4)ccc3S(=O)(=O)N([C@H](C)CO)C[C@H]2C)cc1,.,+
CCOC(=O)c1c(NC(=S)NCc2cc(C)n(C)n2)sc2c1CCCC2,3.1,i
O=C(CSc1nc(-c2ccccc2)cc(=O)[nH]1)Nc1ccccc1,-2.5,i
O=C1OC(c2ccccc2)C(O)(c2ccccc2)C12CCCCC2 (stereo not drawn),.,i
COC(=O)c1ccccc1NC(=O)C1CC(c2cc(Cl)c(OC)cc2OC)=NO1 (stereo not drawn),3.1,i
O=C1O[C@H](c2ccccc2)[C@H](c2ccccc2)N2[C@H]1[C@@H](C(=O)N1CCN(c3ncccn3)CC1)[C@]1(C(=O)Nc3ccc(C#CCCO)cc31)[C@H]2c1ccccc1OCCO,24.1*,i
C[C@@H]1CCCCO[C@@H](CN(C)Cc2ccncc2)[C@H](C)CN([C@@H](C)CO)C(=O)c2cc(NC(=O)Nc3ccccc3)ccc2O1,.,i
C[C@@H]1CCCCO[C@@H](CN(C)C(=O)Nc2ccccc2)[C@H](C)CN([C@H](C)CO)C(=O)c2cc(NC(=O)Nc3ccccc3)ccc2O1,.,+
Cc1ccc(N2C3=C(C(=O)CC(C)(C)C3)C(c3cccs3)C3=C2CC(C)(C)CC3=O)cc1C,-0.7,.

# Screening data from PubChem BioAssay.
